Laboratory results from PubChem BioAssay (EPA / NIEHS).
Records with an inconclusive call do not appear. The source made the active and inactive calls. Rule for the calls: active = hit-call score of the fitted dose curve at least 0.9, where 1 is the maximum; inconclusive = response in the unintended direction; inactive = score below 0.9.

The compounds below were run against Estrogen receptor (Homo sapiens) (UniProt P03372) (assay: NVS_NR_hER: NovaScreen (NVS) Nuclear Receptor Binding Assay for human Estrogen Receptor (ER) (AID 2283348)).
In short: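 Cell-free MCF7-derived ER preparation, specific radioligand displaced by test compound, read by scintillation counting 18 h post-dosing. Duplicate single-point 25 uM screen, then concentration-response confirmation; DMSO baseline.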

Chain of Estrogen receptor (Homo sapiens) (P03372 whole entry, looked up): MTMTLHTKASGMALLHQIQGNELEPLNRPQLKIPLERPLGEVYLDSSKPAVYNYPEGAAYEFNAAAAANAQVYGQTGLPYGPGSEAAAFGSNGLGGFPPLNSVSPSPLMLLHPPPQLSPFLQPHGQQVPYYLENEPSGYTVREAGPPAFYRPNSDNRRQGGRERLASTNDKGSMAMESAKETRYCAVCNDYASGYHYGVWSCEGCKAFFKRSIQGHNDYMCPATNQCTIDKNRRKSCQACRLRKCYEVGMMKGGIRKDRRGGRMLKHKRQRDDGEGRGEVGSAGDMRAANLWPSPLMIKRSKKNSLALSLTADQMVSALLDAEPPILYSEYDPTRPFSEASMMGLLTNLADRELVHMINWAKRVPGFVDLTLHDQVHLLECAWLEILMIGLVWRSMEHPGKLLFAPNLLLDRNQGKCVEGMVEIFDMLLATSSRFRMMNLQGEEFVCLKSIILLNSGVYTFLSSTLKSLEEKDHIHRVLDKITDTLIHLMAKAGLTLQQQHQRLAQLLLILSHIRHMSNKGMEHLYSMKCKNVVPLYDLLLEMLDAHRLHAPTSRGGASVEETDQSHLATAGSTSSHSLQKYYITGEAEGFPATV

Structure (SMILES) | outcome
O=C(NC(=O)c1c(F)cccc1F)Nc1cc(Cl)c(Oc2ncc(C(F)(F)F)cc2Cl)c(Cl)c1 | inactive
O=[N+]([O-])c1c2ccccc2cc2ccccc12 | inactive
c1csc(-c2ccc(-c3cccs3)s2)c1 | inactive
CC(C)(C)c1cc([N+](=O)[O-])cc(C(C)(C)C)c1O | inactive
C=CC(=O)OCC(COC(=O)C=C)(COC(=O)C=C)COC(=O)C=C | inactive
CCCCCCCCCCCCCCC(Br)C(=O)O (centres undefined) | inactive
CC(=Cc1ccccc1)[N+](=O)[O-] | inactive
Oc1ccc(Cc2ccc(O)cc2)cc1 | inactive
O=S1OC[C@@H]2[C@H](CO1)[C@]1(Cl)C(Cl)=C(Cl)[C@@]2(Cl)C1(Cl)Cl (some centres undefined) | inactive
Nc1ccc(Br)cc1 | inactive
O=C(Nc1ccc(Br)cc1)c1cc(Br)cc(Br)c1O | inactive
CCCCCCCCCCCCBr | inactive
CCCCC(CC)C(=O)Cl (centres undefined) | inactive
O=C(Cl)OCCOCCOC(=O)Cl | inactive
